From publication PMC4336329 (PLoS ONE, 2015)
The whole screen tested about 310,000 compounds, of which about 2,200 (0.71%) showed an effect of 50% or more. Effects have a minus sign here. Only a selection was taken, and strong results are over-represented in it overall.

target: human ether-à-go-go-related gene (hERG) potassium channel (human, UniProt Q12809); assay: primary screen, population patch clamp on CHO cells stably expressing hERG; higher = less effect of the substance
Sequence (Q12809 whole entry, looked up): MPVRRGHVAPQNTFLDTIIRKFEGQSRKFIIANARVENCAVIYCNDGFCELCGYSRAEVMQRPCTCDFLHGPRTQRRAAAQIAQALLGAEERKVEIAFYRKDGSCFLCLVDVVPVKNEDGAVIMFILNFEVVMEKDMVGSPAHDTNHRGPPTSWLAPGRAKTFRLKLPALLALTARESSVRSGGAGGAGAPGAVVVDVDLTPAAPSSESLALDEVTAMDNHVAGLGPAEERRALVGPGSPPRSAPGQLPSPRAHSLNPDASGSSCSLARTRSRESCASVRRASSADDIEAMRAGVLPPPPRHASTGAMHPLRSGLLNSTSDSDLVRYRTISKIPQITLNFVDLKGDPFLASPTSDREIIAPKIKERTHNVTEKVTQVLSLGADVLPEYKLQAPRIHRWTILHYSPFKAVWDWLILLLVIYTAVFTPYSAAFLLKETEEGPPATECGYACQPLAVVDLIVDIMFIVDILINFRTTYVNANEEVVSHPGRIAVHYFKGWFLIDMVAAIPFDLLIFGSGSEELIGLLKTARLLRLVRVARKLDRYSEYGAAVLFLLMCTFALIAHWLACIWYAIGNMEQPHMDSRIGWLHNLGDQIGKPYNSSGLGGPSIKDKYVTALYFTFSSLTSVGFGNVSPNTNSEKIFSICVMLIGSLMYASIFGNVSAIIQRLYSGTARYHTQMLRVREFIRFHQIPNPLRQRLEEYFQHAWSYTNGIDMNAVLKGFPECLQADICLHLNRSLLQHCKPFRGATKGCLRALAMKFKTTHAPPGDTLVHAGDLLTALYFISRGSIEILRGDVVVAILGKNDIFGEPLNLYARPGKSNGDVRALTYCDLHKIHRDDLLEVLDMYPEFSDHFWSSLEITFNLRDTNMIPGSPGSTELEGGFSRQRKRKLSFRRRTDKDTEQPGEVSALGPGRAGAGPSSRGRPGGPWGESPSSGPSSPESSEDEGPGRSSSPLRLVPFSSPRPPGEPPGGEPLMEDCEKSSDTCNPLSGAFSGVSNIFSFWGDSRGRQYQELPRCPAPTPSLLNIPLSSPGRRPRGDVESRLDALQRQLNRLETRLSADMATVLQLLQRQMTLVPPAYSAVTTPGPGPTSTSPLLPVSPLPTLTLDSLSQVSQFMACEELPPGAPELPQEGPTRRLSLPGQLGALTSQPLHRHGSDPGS

Row | Compound | hERG current change (%, negative = inhibition) at 1uM
1 | Cc1ccc(N2C(=O)C3CC(c4ccccc4)=C4C5C=CC(C6C(=O)N(c7ccc(C)cc7)C(=O)C56)C4C3C2=O)cc1 (centres unmarked) | -74.5%
2 | CC(C)(C)c1ccc(C(=O)C2CCCN(C3CCC3)C2)cc1 (centres unmarked) | 10.7%
3 | COc1cccc(NC(=O)CN2CCN(c3ccc(F)cc3)CC2)c1 | 2.77%
4 | COc1ccc(C(=O)C2CCCN(Cc3cccn3-c3ccc(Cl)cn3)C2)c(OC)c1 (centres unmarked) | -45.8%
5 | CCN1CCN(c2ccc(S(=O)(=O)N3CCCCC3)cc2NC(=O)c2ccccc2)CC1 | -15.6%
6 | Cc1oc(-c2ccc(Cl)cc2)nc1CN1CCC(C(=O)N2CCc3ccccc3C2)CC1 | -56.7%
7 | CC(=O)Nc1ccc(NC(=O)C(C)OC(=O)CCC(=O)c2ccc(F)cc2)cc1 (centres unmarked) | 8.41%
8 | O=C(NCC1CCCCC1)c1ccc([N+](=O)[O-])cc1 | 8.06%
9 | CCOC(=O)c1ccc(Oc2nc(NC(C)(C)C)nc(N(C)C)n2)cc1 | 6.02%
10 | Cc1nc2cc(C(F)(F)F)ccc2n1C1CCN(Cc2nnnn2Cc2cccs2)CC1 | -2.78%
11 | CCCCCNCC(=O)Nc1cc(C(F)(F)F)ccc1OCCOC | -5.74%
12 | CCCCCn1c(=N)n(CC(O)COc2ccccc2OC)c2ccccc21.Cl (centres unmarked) | -86.3%
13 | CN(C)C1=NC[C@H](Cc2ccccc2)N1CCCC1CCCC1 | -56.8%
14 | COc1cc(C(=O)N2CCN(C(=O)COc3ccc4ccccc4c3)CC2)cc(OC)c1OC | -54%
15 | CN(CCNC(=O)c1ccc(CS(=O)(=O)c2c(Cl)cccc2Cl)o1)CCc1ccccc1 | -50.4%
16 | CC1CN(C(=O)COC(=O)COc2ccc(C#N)cc2)CC(C)O1 (centres unmarked) | 11.6%
17 | N#C/C(=C/c1ccc(Cl)cc1)NC(=O)c1ccccc1 | 12.2%
18 | COc1cc(N/C(N)=N/c2nc(C)cc(C)n2)c(OC)cc1Cl | -17.2%
19 | S=c1[nH]nc(-c2ccc(Cl)cc2)n1-c1ccc2c(c1)OCCO2 | 7.4%
20 | COc1ccc[nH]c1=O | 1.28%
21 | COc1ccnc2c1c(=O)n(Cc1cccc(F)c1)c(=O)n2C | 8.91%
22 | CC(C)(C)c1nc(NCC2CCCO2)c2nnn(Cc3ccccc3)c2n1 (centres unmarked) | 13.9%
23 | OCCOCCn1c(C2CCCN2c2nc(-c3ccc(F)cc3)cs2)nc2cc(C(F)(F)F)ccc21 (centres unmarked) | -73.2%
24 | CC(=O)Nc1ccc(N(C(=O)c2ccccn2)C(C(=O)NC2CCCCC2)c2ccc(F)cc2)cc1 (centres unmarked) | 12.2%
25 | COc1ccc(-c2ccc(S(=O)(=O)n3nc(OC(=O)c4cccs4)cc3N)cc2)cc1 | 8.64%
26 | Cc1cccc2sc(N(CCCN(C)C)C(=O)c3nc4ccccc4s3)nc12.Cl | 3.73%
27 | CSc1cccc(NS(=O)(=O)c2ccc(F)cc2)c1 | 7.73%
28 | Cc1ccc(C(=O)N/C(=C\c2ccc(-c3cccc([N+](=O)[O-])c3)o2)C(=O)NCCCN(C)C)cc1 | -27.5%
29 | Cc1ccccc1NC(=S)N1CCCN(Cc2ccc(F)cc2)C1 | 8.61%
